According to PubChem BioAssay AID1159580 (chemical genetic matrix, 2015):
Among all 5,500 compounds or so, about 2,000 (36%) were called active. Roughly 18% stayed inconclusive and do not appear here. No stated cut-off is given here; in the data, active means normalized growth mostly below about 0.91 (no sharp cut-off); inconclusive means no clear call, values can overlap the other calls; inactive means mostly above about 0.92. Some of the results follow.

Assay: chemical genetic growth profiling, strain panel (AID 1159580);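 further: tested at 20 µM; growth read once vehicle control cultures reached saturation at 30 °C; 1 = growth at the plate median or of vehicle wells; lower values mean less growth of the strain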
Conditions: S. cerevisiae deletion strains, growth OD

Measured: normalized growth

CCN1CN=C(SCc2ccc(Br)cc2)NC1
inactive: locus YAL013W, strain DEP1, hits give low values 1.01 | locus YBR229C, strain ROT2, hits give low values 1.01 | locus YCL061C, strain MRC1, hits give low values 1.02 | locus YDL101C, strain DUN1, hits give low values 0.998 | locus YDL134C, strain PPH21, hits give low values 1.01 | locus YDR150W, strain NUM1, hits give low values 0.995 | locus YEL061C, strain CIN8, hits give low values 1.01 | locus YGR078C, strain PAC10, hits give low values 0.998 | locus YHR030C, strain SLT2, hits give low values 0.902 | locus YHR087W, strain rtc3, hits give low values 0.999 | locus YJL187C, strain SWE1, hits give low values 1.01 | locus YJR043C, strain POL32, hits give low values 0.988 | locus YJR075W, strain HOC1, hits give low values 0.98 | locus YKL190W, strain CNB1, hits give low values 1.02 | locus YLR039C, strain RIC1, hits give low values 0.982 | locus YLR058C, strain SHM2 (second series), hits give low values 1.02 | locus YLR085C, strain ARP6, hits give low values 1.02 | locus YLR262C, strain YPT6, hits give low values 0.953 | locus YML094W, strain GIM5, hits give low values 0.996 | locus YMR219W, strain ESC1, hits give low values 0.999 | locus YMR263W, strain SAP30, hits give low values 1.01 | locus YMR307W, strain GAS1, hits give low values 1.17 | locus YNL153C, strain GIM3, hits give low values 0.986 | locus YNL298W, strain CLA4 (second series), hits give low values 0.984 | locus YNL322C, strain KRE1, hits give low values 1.01 | locus YNR030W, strain Alg12, hits give low values 0.999 | locus YPL055C, strain LGE1, hits give low values 1.06 | locus YPL241C, strain CIN2, hits give low values 0.995 | locus YPR135W, strain CTF4, hits give low values 0.98
